Data on six molecules can be found in PubChem BioAssay (NCATS).

Test [1] in a line: Cell Viability - BJ (AID 421; calls by dose curve;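 also: potency is read from the fitted curve at half-maximal effect; cells exposed to compound for 40 hours at 37 °C before readout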). The settings on record: BJ fibroblast viability, qHTS. The essentials:
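Cytotoxicity as drop in intracellular ATP (CellTiter-Glo, 20 min RT) after 40 hr compound exposure of BJ fibroblasts at 37 °C. Titrations scaled between DMSO and 100 uM tamoxifen, Hill-fitted for AC50.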
A general note: In qHTS, concentration-response curves come from the screen itself.

Test [2] is described as follows: Cell Viability - HepG2 (AID 433; calls by dose curve;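 also: potency is read from the fitted curve at half-maximal effect; potency for ATP loss meaning cytotoxicity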). The settings on record: qHTS. The gist of the method:
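In this qHTS format, a 40 h, 37 °C compound incubation of HepG2 cells in complete medium precedes a 20 min CellTiter-Glo step at room temperature. Tamoxifen and doxorubicin serve as positive controls; Hill-equation fits yield AC50.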

Test [3] is described as follows: Cell Viability - Renal Proximal Tubule (AID 545). Also: nearly all actives have a fitted effect of over 40% in size. Conditions: renal proximal tubule cells viability, primary cells of rat origin; activity change, negative = cytotoxicity: at 91.7 µM (top of the series). The essentials:
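In this qHTS format, normal rat kidney-derived proximal tubule cells in complete culture medium receive compound titrations, then sit 40 hours at 37 °C before luciferase-based ATP quantitation; potency is reported as AC50 from concentration-response curves.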

Test [4] in a line: Cellular Toxicity (caspase-3) Jurkat (AID 655).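 Also: cells exposed to compound for 16 h at 37 °C before reading.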 The settings on record: Jurkat caspase-3 activation, luminescence; caspase-3 activation: at 92.2 µM (top of the series), DMSO = 0%, tamoxifen = 100%. The essentials: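 qHTS in human Jurkat T-cell leukemia line: 16 hr compound treatment at 37 °C, caspase-3/7 activity measured by Caspase-Glo luminescence. AC50 derived from Hill equation.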

A short description of test [5]: MultiTox-Fluor Cytotoxicity Assay - LYMP1-001 - Dead Cells (AID 946). The settings on record: LYMP1-001 lymphoblastoid cells, dead-cell protease fluorescence; series mostly up to 92.2 µM. The essentials:
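Cytotoxicity as increased dead-cell protease fluorescence (bis-AAF-R110, 485/520 nm), read 60 min after MultiTox-Fluor reagent. Human lymphoblastoid line exposed 16 h; Hill-fitted AC50, with DMSO as 0% and 15 uM tetraoctylammonium bromide as 100%.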

Test [6] in a line: Cell Viability - LYMP1-002 - Assay at 16 hr (AID 948).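 Also: 0% = DMSO alone and full effect = 92 µM tetraoctylammonium bromide.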 The settings on record: LYMP1-002 lymphoblastoid cell viability; series mostly up to 92.2 µM. The essentials:
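In this qHTS, lymphoblastoid LYMP1-002 cells (human) receive compounds for 16 hr at 37 C. Viability is taken from CellTiter-Glo ATP luminescence, and AC50 derives from standard Hill fits.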

Test [7] can be described thus: MultiTox-Fluor Cytotoxicity Assay - LYMP1-002 - Live Cells (AID 955).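 Also: cells exposed to compound for 16 hours; % is scaled to controls: 0 for no effect and ±100 for the full control effect.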 Conditions: LYMP1-002 lymphoblastoid live-cell protease fluorescence viability; series mostly up to 46.1 µM. The gist of the method: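 Cytotoxicity in the human lymphoblastoid line LYMP1-002 is measured as loss of live-cell protease activity after 16 h treatment in complete culture medium. AC50 is derived from Hill-equation fits of qHTS concentration-response data.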

A short description of test [8]: MultiTox-Fluor Cytotoxicity Assay - LYMP1-003 - Dead Cells (AID 961). Also: nearly all actives have a fitted effect of over 70% in size. The settings on record: LYMP1-003 lymphoblastoid cells, dead-cell protease fluorescence; series mostly up to 92.2 µM. The gist of the method: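 Dead-cell protease release, detected as bis-AAF-R110 fluorescence at 485/520 nm, was measured in LYMP1-003 cells after 16 h compound treatment at 37 C. AC50 values came from Hill-modeled qHTS curves normalized to DMSO (0%) and 15 uM tetraoctylammonium bromide (100%).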

The nature of test [9]: Cell Viability - LYMP2-004 (AID 966). Also: nearly all actives have a fitted effect of over 65% in size. Also: potency is read from the fitted curve at half-maximal effect.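 As to activity change, negative = cytotoxicity: plate controls were DMSO only for no effect and tetraoctylammonium bromide control for full effect.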 The settings on record: LYMP2-004 lymphoblastoid cell viability, qHTS; series mostly up to 92.2 µM. The essentials:
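Acute toxicity is scored as a concentration-dependent drop in intracellular ATP, quantified by luciferase luminescence, in human lymphoblastoid cells exposed to compound for 24 hr. AC50 derives from Hill-equation modelling.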

Test [10] is described as follows: Cell Viability - LYMP2-011 (AID 969). Also: nearly all actives have a fitted effect of over 60% in size. Also: potency is read from the fitted curve at half-maximal effect. Conditions: LYMP2-011 lymphoblastoid cells viability; series mostly up to 92.2 µM. The gist of the method: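 Acute toxicity is scored as a concentration-dependent drop in intracellular ATP of a human lymphoblastoid line after 24 hr treatment. Values are AC50s modeled with the Hill equation.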
Test [11] is described as follows: Cell Viability - LYMP2-017 (AID 972).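 Also: cells exposed to compound for 24 hours at 37 °C; nearly all actives have a fitted effect of over 55% in size.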 Also: potency is read from the fitted curve at half-maximal effect. As to activity change, negative = cytotoxicity: % is scaled to controls: 0 for no effect and ±100 for the full control effect. The settings on record: LYMP2-017 lymphoblastoid cell viability; series mostly up to 92.2 µM. The gist of the method:
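Steps: plate 2500 lymphoblastoid cells per well; incubate 5 hr at 37 C; add compound across a concentration series and incubate 24 hr at 37 C; add CellTiter-Glo and read luminescence after 30 min at room temperature; fit Hill curves for AC50.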

A short description of test [12]: Cell Viability - LYMP2-007 (AID 979).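 Also: cells exposed to compound for 24 h before reading; nearly all actives have a fitted effect of over 60% in size.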 Also: potency is read from the fitted curve at half-maximal effect.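 As to activity change, negative = cytotoxicity: 0% = DMSO only and the negative end = 92 µM tetraoctylammonium bromide.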 The settings on record: LYMP2-007 lymphoblastoid cell viability; series mostly up to 92.2 µM. The essentials:
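Acute toxicity is scored as a concentration-dependent fall in intracellular ATP in human lymphoblastoid cells treated 24 hr at 37 C, measured by luciferase luminescence; Hill-equation modelling yields AC50.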

Test [13] is described as follows: Cell Viability - LYMP2-014 (AID 983).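 Also: cells exposed to compound for 24 h at 37 °C; nearly all actives have a fitted effect of over 50% in size.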 Also: potency is read from the fitted curve at half-maximal effect.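 As to activity change, negative = cytotoxicity: plate controls were DMSO only for no effect and 92 µM tetraoctylammonium bromide for full effect.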 Conditions: LYMP2-014 lymphoblastoid cells, viability qHTS; series mostly up to 92.2 µM. The gist of the method:
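Decrease in intracellular ATP after 24 hr treatment at 37 C, measured by luciferase luminescence, indicated cytotoxicity. Concentration-response data were fitted with the standard Hill equation to give AC50.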

The nature of test [14]: Cell Viability - LYMP2-016 (AID 984).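 Also: cells exposed to compound for 24 hours at 37 °C; nearly all actives have a fitted effect of over 55% in size.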 Also: potency is read from the fitted curve at half-maximal effect. As to activity change, negative = cytotoxicity: % is scaled to controls: 0 for no effect and ±100 for the full control effect. The settings on record: LYMP2-016 lymphoblastoid cell viability, qHTS; series mostly up to 92.2 µM. The essentials:
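Concentration-dependent ATP depletion measured in LYMP2-016 lymphoblastoid cells, 24 h, 37 C; luciferase-based luminescent detection; Hill-equation AC50.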

Test [15] is described as follows: Cell Viability - LYMP2-018 (AID 985).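 Also: compound exposure lasted 24 hr at 37 °C; nearly all actives have a fitted effect of over 50% in size.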 Also: potency is read from the fitted curve at half-maximal effect.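 As to activity change, negative = cytotoxicity: plate controls were DMSO only for no effect and tetraoctylammonium bromide at 92 µM for full effect.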 The settings on record: LYMP2-018 lymphoblastoid cells, viability (qHTS); series mostly up to 92.2 µM. The essentials: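 Acute cytotoxicity is scored as a concentration-dependent drop in intracellular ATP after 24 hr exposure of the lymphoblastoid line in complete culture medium, measured by luciferase luminescence. Potency is expressed as AC50 from Hill modelling.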

A short description of test [16]: Cell Viability - LYMP2-020 (AID 986).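 Also: cells exposed to compound for 24 h at 37 °C; nearly all actives have a fitted effect of over 55% in size.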 Also: potency is read from the fitted curve at half-maximal effect. The settings on record: series mostly up to 92.2 µM. The gist of the method:
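Acute cytotoxicity in a human lymphoblastoid line is scored as a concentration-dependent fall in cellular ATP after 24 hr at 37 C in complete medium. The positive control is tetraoctylammonium bromide, and potency is given as Hill-fit AC50.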

Test [17] in a line: Cell Viability - LYMP2-022 (AID 987). Also: nearly all actives have a fitted effect of over 55% in size. Also: potency is read from the fitted curve at half-maximal effect. The settings on record: LYMP2-022 lymphoblastoid cell viability; series mostly up to 92.2 µM. The essentials:
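Acute toxicity in a human lymphoblastoid line is scored as decreased intracellular ATP after 24 hr compound treatment at 37 C. ATP is measured by CellTiter-Glo luminescence; curves are fitted with the Hill equation to give AC50.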

A short description of test [18]: Cell Viability - LYMP1-002 - Assay at 24 hr (AID 993). Also: % is scaled to controls: 0 for no effect and ±100 for the full control effect. The settings on record: LYMP1-002 lymphoblastoid cells viability; series mostly up to 92.2 µM. The essentials:
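qHTS, LYMP1-002 lymphoblastoid, 24 h cpd, 37 C, CellTiter-Glo ATP luminescence; AC50 via Hill eq.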

Test [19] in a line: qHTS assay for environmental chemicals that activate the Aryl hydrocarbon Receptor (AhR) signaling pathway (AID 651777). Also: nearly all actives have a fitted effect of over 15% in size. Also: potency is read from the fitted curve at half-maximal effect. As to activation: % of control where 0% means no effect. The settings on record: 1A2-DRE human hepatoma cells, luciferase, 24 h; activation: active compounds read high. The essentials:
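Quantitative HTS in stably transfected human liver-derived cells whose luciferase gene sits downstream of the CYP1A2 promoter and dioxin response element. After 24 hr exposure at 37 C, One-Glo luminescence was measured.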

Test [20] concerns the target Nuclear receptor subfamily 1 group I member 2 (Rattus norvegicus) (UniProt Q9R1A7). The test is described as follows: qHTS assay for small molecule activators of the rat pregnane X receptor (rPXR) signaling pathway (AID 651751; call rule not given here; also: 0% is about no effect). Conditions: rPXR reporter cells, luciferase (One-Glo), 24 h.

The structures appear in SMILES notation. “And” between values parts separate entries of the source, which are not always exact repeats. Equal values may be shown once. Unmarked numbers belong to inactive results. Inconclusive results are not listed. The source made the active and inactive calls. Unless noted, calls follow the shape of the dose curve; as a rule, active = well fitted curve in the direction sought with a large enough effect; inconclusive = small, poorly fitted or top-dose-only effect, or another doubt; inactive = no such curve, though single readings can be large; an effect the other way counts as inactive or inconclusive.

Sequence of Nuclear receptor subfamily 1 group I member 2 (Rattus norvegicus) (Q9R1A7 whole entry, looked up): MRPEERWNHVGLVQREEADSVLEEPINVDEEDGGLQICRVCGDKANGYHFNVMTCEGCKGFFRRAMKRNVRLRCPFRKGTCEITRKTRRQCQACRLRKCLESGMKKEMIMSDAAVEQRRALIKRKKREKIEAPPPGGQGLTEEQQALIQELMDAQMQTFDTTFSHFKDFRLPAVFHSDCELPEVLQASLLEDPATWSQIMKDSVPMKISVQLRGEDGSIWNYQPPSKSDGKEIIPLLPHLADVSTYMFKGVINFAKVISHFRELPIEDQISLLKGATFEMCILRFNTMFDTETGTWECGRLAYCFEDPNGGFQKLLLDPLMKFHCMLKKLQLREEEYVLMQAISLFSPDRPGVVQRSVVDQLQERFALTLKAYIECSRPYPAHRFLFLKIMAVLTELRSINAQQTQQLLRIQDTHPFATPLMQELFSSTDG

As for `CC(=O)CC(=O)Nc1ccccc1`, the Potency in test [1] and in [2] was above 92 µM each time. The Potency result in [3], in [4], in test [5], in test [6], in test [8] and in test [9] was “inactive” each time. Moreover, the Potency entry in test [10], in test [11], in test [12], in test [13], in [14] and in test [15] was “inactive” throughout. For the same molecule, the Potency entry in [16], in [17] and in [18] was “inactive” throughout. The molecule was called inactive in test [7]. In addition, the activation in test [19] is 1.24% and 1.64%. Moreover, the max response in test [20] is 8.9% and 1.01%.
In the case of `O=CC(=O)c1ccccc1`, the Potency in test [1] and in [2] was above 92 µM each time. Further, the Potency result in test [3], in test [4], in [5], in test [6], in [10] and in [13] was “inactive” each time. In addition, the Potency result in test [14], in [16] and in [18] was “inactive” each time. Moreover, in test [7], the molecule was called inactive. The activation in test [19] is 0.568%. Besides, in test [20], the max response was 11.8%.
As for `O=C(OCC1CO1)C1CCCCC1C(=O)OCC1CO1` (stereo not given), the Potency was above 92 µM in test [1]; above 92 µM in test [2]; 50.1 µM (active) in [12]; 39.8 µM (active) in test [15]; 39.8 µM (active) in test [17]. In addition, the Potency result in test [3], in [5], in test [6] and in test [18] was “inactive” throughout. Besides, the outcome in test [7] was inactive. Also, in test [19], the activation was 0.749%. Moreover, in test [20], the max response was 1.33%.
For `CCN(CC)c1ccc(N)cc1`, the Potency entry in test [4], in test [6], in test [8] and in [18] was “inactive” throughout. Besides, the Potency in [17] is 39.8 µM (active); in [19], 44.7 µM (active). Besides, in test [20], the max response is 3.24%.
As to `Oc1cc2c(cc1O)[C@H]1c3ccc(O)c(O)c3OC[C@@]1(O)C2`, the Potency entry in [4] is “inactive”. Moreover, the Potency in test [9] is 31.6 µM (active); in test [10], 39.8 µM (active); in test [11], 31.6 µM (active); in test [12] it was 39.8 µM (active); in [13] it was 39.8 µM (active); in test [14] it was 39.8 µM (active). Further, the Potency in test [15] is 31.6 µM (active); in test [16] it was 39.8 µM (active); in test [17], 31.6 µM (active). For the same molecule, the activation in test [19] was -1.85%. For the same molecule, the max response in test [20] was -8.86%.
`Cc1ccccc1OCC1CO1` (stereo not given): the Potency in [1] and in [2] was above 92 µM each time. Besides, the Potency entry in test [3], in test [4], in test [5], in test [6], in test [8] and in [9] was “inactive” each time. For the same molecule, the Potency result in test [10], in [11], in test [12], in test [13], in [14] and in [15] was “inactive” throughout. Moreover, the Potency entry in [16], in test [17] and in [18] was “inactive” each time. In addition, in test [7], the outcome was inactive. Also, the activation in test [19] is -0.0777%. For the same molecule, the max response in test [20] is 0.751%.
